# Publication PMC8384837, “Expanding the binding specificity for RNA recognition by a PUF domain”
# Experiments:
# Assay in all cases: yeast three-hybrid, YBZ-1, SC-Leu-His + 0.5 mM 3-AT, 4 days
# Settings in all cases: tags: N-Gal4 AD-HA kept; label: inside an RPR1-promoter hybrid RNA with tandem MS2 sites; ssRNA
# [1] = molecular target: PUM1 PUF domain R8-KWL (Homo sapiens, UniProt Q14671 828-1176, N1122K;Y1123W;Q1126L)
# Method in brief: (§1)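 Matching RNA elements and Pumilio-1 PUF domain libraries, randomized at the three base-contacting residues of every repeat, were co-expressed from a centromeric plasmid in strain YBZ-1 (LexA–MS2 coat fusion, HIS3 reporter). The repeat regions were PCR-amplified and Illumina-sequenced from cells grown four days on SC-Leu (input) or SC-Leu-His + 0.5 mM 3-AT (selection). The interaction score is the log change in variant frequency from input to selection. It is computed in log2, with a pseudocount of 1 for absent variants.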
# [2] = molecular target: PUM1 PUF domain R8-TYN (Homo sapiens, UniProt Q14671 828-1176, N1122T;Q1126N)
# Method in brief: as §1
# [3] = molecular target: PUM1 PUF domain R1-HRR (Homo sapiens, UniProt Q14671 828-1176, S863H;Q867R)
# Method in brief: as §1
# [4] = molecular target: PUM1 PUF domain R1-NGR (Homo sapiens, UniProt Q14671 828-1176, S863N;R864G;Q867R)
# Method in brief: as §1
# [5] = molecular target: PUM1 PUF domain R1-SKS (Homo sapiens, UniProt Q14671 828-1176, R864K;Q867S)
# Method in brief: as §1
# [6] = molecular target: PUM1 PUF domain R7-LER (Homo sapiens, UniProt Q14671 828-1176, S1079L;N1080E;E1083R)
# Method in brief: as §1
# [7] = molecular target: PUM1 PUF domain R7-RRG (Homo sapiens, UniProt Q14671 828-1176, S1079R;N1080R;E1083G)
# Method in brief: as §1
# [8] = molecular target: PUM1 PUF domain R2-TFG (Homo sapiens, UniProt Q14671 828-1176, N899T;Y900F;Q903G)
# Method in brief: as §1
# [9] = molecular target: T1, PUM1 PUF domain R6-AWS (Homo sapiens, UniProt Q14671 828-1176, N1043A;Y1044W;Q1047S)
# T1 sequence: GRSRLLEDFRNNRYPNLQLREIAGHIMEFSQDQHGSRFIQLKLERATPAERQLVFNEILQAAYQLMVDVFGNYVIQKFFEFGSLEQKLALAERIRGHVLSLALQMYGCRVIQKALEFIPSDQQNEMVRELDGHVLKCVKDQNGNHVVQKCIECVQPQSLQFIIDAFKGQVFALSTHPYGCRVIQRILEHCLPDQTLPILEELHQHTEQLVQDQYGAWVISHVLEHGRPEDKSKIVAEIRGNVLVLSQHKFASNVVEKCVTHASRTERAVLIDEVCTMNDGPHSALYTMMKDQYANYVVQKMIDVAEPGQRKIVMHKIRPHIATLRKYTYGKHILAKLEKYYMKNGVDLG
# Method in brief: as §1
# [10] = molecular target: PUM1 PUF domain R5-SNG (Homo sapiens, UniProt Q14671 828-1176, C1007S;R1008N;Q1011G)
# Method in brief: as §1
# [11] = molecular target: PUM1 PUF domain R5-DFG (Homo sapiens, UniProt Q14671 828-1176, C1007D;R1008F;Q1011G)
# Method in brief: as §1
# [12] = molecular target: PUM1 PUF domain R5-GAR (Homo sapiens, UniProt Q14671 828-1176, C1007G;R1008A;Q1011R)
# Method in brief: as §1
# [13] = molecular target: PUM1 PUF domain R4-TPT (Homo sapiens, UniProt Q14671 828-1176, N971T;H972P;Q975T)
# Method in brief: as §1
# [14] = molecular target: PUM1 PUF domain R4-GQR (Homo sapiens, UniProt Q14671 828-1176, N971G;H972Q;Q975R)
# Method in brief: as §1
# [15] = molecular target: PUM1 PUF domain R4-YLL (Homo sapiens, UniProt Q14671 828-1176, N971Y;H972L;Q975L)
# Method in brief: as §1
# [16] = molecular target: PUM1 PUF domain R4-PWC (Homo sapiens, UniProt Q14671 828-1176, N971P;H972W;Q975C)
# Method in brief: as §1
# [17] = molecular target: PUM1 PUF domain R3-DHS (Homo sapiens, UniProt Q14671 828-1176, C935D;R936H;Q939S)
# Method in brief: as §1
# [18] = molecular target: PUM1 PUF domain R8-RYT (Homo sapiens, UniProt Q14671 828-1176, N1122R;Q1126T)
# Method in brief: as §1
# [19] = molecular target: PUM1 PUF domain R4-CGC (Homo sapiens, UniProt Q14671 828-1176, N971C;H972G;Q975C)
# Method in brief: as §1
# [20] = molecular target: PUM1 PUF domain R3-YCV (Homo sapiens, UniProt Q14671 828-1176, C935Y;R936C;Q939V)
# Method in brief: as §1
sequence,measurement,setting,value
GGCUAGAACUAGUGGAUCCCCCGGCGCCCGGCGGCUCGAGCCCGGGUAAGCGUAAAUAGUCUGCAUGCCGCCGGGCGCCAUGCCUGCAGGUCGACUCUAGAAAACAUG,binding signal,[1],5.91 log2 enrichment (interaction score)
same,binding signal,[2],2.62 log2 enrichment (interaction score)
GGCUAGAACUAGUGGAUCCCCCGGCGCCCGGCGGCUCGAGCCCGGGUAAGUGUAAAUUGUCUGCAUGCCGCCGGGCGCCAUGCCUGCAGGUCGACUCUAGAAAACAUG,binding signal,[3],2.71 log2 enrichment (interaction score)
same,binding signal,[4],2.32 log2 enrichment (interaction score)
same,binding signal,[5],2.64 log2 enrichment (interaction score)
GGCUAGAACUAGUGGAUCCCCCGGCGCCCGGCGGCUCGAGCCCGGGUAAGUUUAAAUAGUCUGCAUGCCGCCGGGCGCCAUGCCUGCAGGUCGACUCUAGAAAACAUG,binding signal,[6],3.41 log2 enrichment (interaction score)
same,binding signal,[7],4.6 log2 enrichment (interaction score)
GGCUAGAACUAGUGGAUCCCCCGGCGCCCGGCGGCUCGAGCCCGGGUAAGUGUAAAUCGUCUGCAUGCCGCCGGGCGCCAUGCCUGCAGGUCGACUCUAGAAAACAUG,binding signal,[3],2.84 log2 enrichment (interaction score)
same,binding signal,[4],4.09 log2 enrichment (interaction score)
same,binding signal,[5],1.17 log2 enrichment (interaction score)
GGCUAGAACUAGUGGAUCCCCCGGCGCCCGGCGGCUCGAGCCCGGGUAAGUGUAAAAAGUCUGCAUGCCGCCGGGCGCCAUGCCUGCAGGUCGACUCUAGAAAACAUG,binding signal,[8],4.09 log2 enrichment (interaction score)
GGCUAGAACUAGUGGAUCCCCCGGCGCCCGGCGGCUCGAGCCCGGGUAAGUGAAAAUAGUCUGCAUGCCGCCGGGCGCCAUGCCUGCAGGUCGACUCUAGAAAACAUG,binding signal,[9],5.94 log2 enrichment (interaction score)
GGCUAGAACUAGUGGAUCCCCCGGCGCCCGGCGGCUCGAGCCCGGGUAAGUGUUAAUAGUCUGCAUGCCGCCGGGCGCCAUGCCUGCAGGUCGACUCUAGAAAACAUG,binding signal,[10],3.2 log2 enrichment (interaction score)
same,binding signal,[11],6.17 log2 enrichment (interaction score)
same,binding signal,[12],2.98 log2 enrichment (interaction score)
GGCUAGAACUAGUGGAUCCCCCGGCGCCCGGCGGCUCGAGCCCGGGUAAGUCUAAAUAGUCUGCAUGCCGCCGGGCGCCAUGCCUGCAGGUCGACUCUAGAAAACAUG,binding signal,[7],3.12 log2 enrichment (interaction score)
GGCUAGAACUAGUGGAUCCCCCGGCGCCCGGCGGCUCGAGCCCGGGUAAGUGUACAUAGUCUGCAUGCCGCCGGGCGCCAUGCCUGCAGGUCGACUCUAGAAAACAUG,binding signal,[13],3.15 log2 enrichment (interaction score)
same,binding signal,[14],2.32 log2 enrichment (interaction score)
GGCUAGAACUAGUGGAUCCCCCGGCGCCCGGCGGCUCGAGCCCGGGUAAGUGUAAAUAGUCUGCAUGCCGCCGGGCGCCAUGCCUGCAGGUCGACUCUAGAAAACAUG,binding signal,[15],4.38 log2 enrichment (interaction score)
same,binding signal,[16],7.51 log2 enrichment (interaction score)
same,binding signal,[1],5.16 log2 enrichment (interaction score)
same,binding signal,[11],3.79 log2 enrichment (interaction score)
same,binding signal,[17],3.1 log2 enrichment (interaction score)
same,binding signal,[12],1.64 log2 enrichment (interaction score)
same,binding signal,[13],2.59 log2 enrichment (interaction score)
same,binding signal,[18],2.86 log2 enrichment (interaction score)
same,binding signal,[19],3.48 log2 enrichment (interaction score)
GGCUAGAACUAGUGGAUCCCCCGGCGCCCGGCGGCUCGAGCCCGGGUAAGUGUAAGUAGUCUGCAUGCCGCCGGGCGCCAUGCCUGCAGGUCGACUCUAGAAAACAUG,binding signal,[20],2.69 log2 enrichment (interaction score)
GGCUAGAACUAGUGGAUCCCCCGGCGCCCGGCGGCUCGAGCCCGGGUAAGUGUCAAUAGUCUGCAUGCCGCCGGGCGCCAUGCCUGCAGGUCGACUCUAGAAAACAUG,binding signal,[11],2 log2 enrichment (interaction score)
same,binding signal,[12],5.42 log2 enrichment (interaction score)
